PAX8 inh HTS – inhibitors of PAX8-driven TPO luciferase reporter, primary screen, RMG-I cells, single concentration | SteadyGlo, 24 h | inhibition, % at 12.6 µM | 1.2% of 360,000 active | AID 652154, 2013;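 active = mean replicate inhibition at least 60% with every replicate also reaching 60%; inconclusive = only one of the two criteria is met; inactive = mean below 60% and not all replicates reaching 60%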;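 also: luciferase light reporting Pax8 driven TPO promoter activity; plate controls were median of neutral control wells for no effect and mitoxantrone controls for full effect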
EWS-Fli block – EWS/Fli-driven NR0B1 reporter inhibitors, primary screen, A673 cells, NR0B1 luciferase, luminescence, MLPCN library. viability-normalised. 0.67% of 350,000 active. inhibition, % at 12.6 µM. AID 651661, 2012;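 active = mean inhibition of at least 50% after viability correction, with every replicate also passing that limit; inconclusive = mean reaches 50% but only one of two replicates passes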;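 also: firefly luciferase signal divided by Alamar Blue viability fluorescence both relative to DMSO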
Wnt bcat act – Wnt/beta-catenin pathway activators, primary screen, cell-based, plate reader, single point | Wnt/beta-catenin reporter cell assay, activator | activation, % at 9.35 µM | 1.2% of 300,000 active | AID 743398, 2014; in the data active = activation above about 30%, passing the limit was not always enough; inconclusive = no clear call, values can overlap the other calls;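 also: 0% = neutral control wells and 100% = positive control wells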
TRPM1 prom inh – inhibitors of MITF-dependent TRPM1 promoter reporter, primary screen, cell-based, SK-MEL-5, single point, luciferase; AID 488899, 2010; 0.83% of 330,000 active; inhibition, % at 12.5 µM; SK-MEL-5 TRPM1 promoter luciferase, 24 h;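 active = mean inhibition across replicates of 60% or more, whatever share of single replicates reaches that level; inconclusive = some that reach 60%, reason not given; inactive = mean inhibition across replicates below 60%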
MITF TRPM1 HTS – activators of MITF-driven TRPM1 promoter reporter, primary screen, cell-based, SK-MEL-5, luciferase, single point; 0.75% of 300,000 active; SK-MEL-5 TRPM1-promoter luciferase, 24 h; % of positive control, neutral wells = 0; activation, % at 12.5 µM;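 active = mean activation of at least 80% with every replicate also reaching 80%; inconclusive = mean reaches 80% but some replicate falls short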;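 also: 0% = neutral control wells and 100% = parthenolide positive control wells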
esBAF inh – Bmi1 luciferase reporter increase in mESCs, primary screen, esBAF inhibitor project, mouse ES cells, Bmi1 luciferase knock-in, single point. 24 h; 100% = twice the neutral-well signal. 2% of 350,000 active. reporter increase, % at 12.5 µM; in the data active = activation above about 40%; inconclusive = no clear call, values can overlap the other calls;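 also: 0% = median of the plate's neutral control wells and 100% = double that signal; a rise in the Bmi1 reporter signal indicates esBAF inhibition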
The depositor's hits bear a star; ? = inconclusive; . = not tested or not shown; ! = not active in a repeat. In the library only some 4% were active in any assay of this set; here they are far more common.

SMILES	PAX8 inh HTS	EWS-Fli block	Wnt bcat act	TRPM1 prom inh	MITF TRPM1 HTS	esBAF inh
Cc1cc(NC(=O)CSc2cn(CCNC(=O)c3ccccc3)c3ccccc23)no1	.	.	.	-2	2	47*
O=C(/C=C/c1ccc(Cl)cc1)c1ccc([N+](=O)[O-])o1	15	25	0	98*	-98	-73
CC(C(=O)c1ccc(-c2ccccc2)cc1)[n+]1ccccc1 (stereo not drawn)	50	.	-5	31	-30	3
CC(C)c1cc(C(=O)NCCc2ccccc2)no1	-159	-68	39*	-67	65	24
COc1ccc(NC(=O)N[C@@H]2CC[C@H](CCn3cc(-c4ccc(OC)cc4)nn3)O[C@H]2CO)cc1	-4	-1	.	.	.	-4
C[C@@H]1CN([C@@H](C)CO)C(=O)c2cc(NC(=O)Cn3cnnn3)ccc2O[C@H]1CN(C)Cc1ccc(Cl)c(Cl)c1	-13	63*	.	.	.	-2
Clc1ccc(-c2noc(/C=C/c3ccccc3)n2)cc1	8	-25	14	-44	.	31
COCC(=O)N(C)C[C@@H]1Oc2cc(-c3cccnc3)ccc2S(=O)(=O)N([C@H](C)CO)C[C@H]1C	.	-24	.	.	.	-4
Cc1ccc(NC(=O)N2CCCCCC2)cc1C	.	-75	27	-34	36	52*
O=C(Cc1cccs1)Nc1ccc(-c2nnc(-c3ccccc3)o2)cc1	.	.	.	9	-6	29
COc1ccc(-c2cc3cc(OC)c(OC)cc3cn2)cc1OC	-47	-35	?	-58	.	.
C[C@@H]1CN([C@@H](C)CO)C(=O)c2c(c3ccccc3n2C)-c2ccccc2CO[C@@H]1CN(C)S(=O)(=O)c1ccc(C(F)(F)F)cc1	97*	9	.	.	.	.
CCS(=O)(=O)N1Cc2cc(C(=O)O)nc(-c3cccc(-c4ccc(C#N)cc4)c3)c2[C@@H]1CCO	-3	.	.	.	.	.
CC1(Cc2ccc(Cl)cc2)C(=O)Nc2ccc(S(=O)(=O)NC3CCCCC3)cc21 (stereo not drawn)	6	-1	-8	.	.	14
NC(c1ccc(F)c(F)c1)c1nc(-c2ccc3ccccc3c2)cs1 (stereo not drawn)	-15	-13	0	.	.	25
C/C(=N/OC(=O)CC(C)C)c1cc(-c2ccc(Cl)cc2)no1	-55	-108	7	-88	86*	.
C[C@@H]1CN([C@H](C)CO)C(=O)Cc2cc(NC(=O)Cc3ccccc3)ccc2O[C@@H]1CN(C)C(=O)Nc1ccc2c(c1)OCO2	5	0	.	.	.	-2
C[C@H](CO)N1C[C@H](C)[C@H](CN(C)CC2CCCCC2)OCCCC[C@H](C)Oc2ccc(NC(=O)NC3CCCCC3)cc2C1=O	23	5	.	.	.	3
CCOc1cc(NCc2ccccc2)c2ncn(C(C)C)c2c1	77*	2	-15	0	2	-3
CN(C)/C=N/C(=S)Nc1cc(Cl)cc(Cl)c1	5	10	10	15	-16	3
O=C(COc1ccc(Cl)cc1[N+](=O)[O-])N1CCCCCC1	-2	-5	-1	-3	2	-1
C[C@@H]1CCCCO[C@@H](CN(C)CC2CCCCC2)[C@H](C)CN([C@H](C)CO)C(=O)c2cc(NC(=O)Nc3ccc(C(F)(F)F)cc3)ccc2O1	-24	76*	.	.	.	-48
C[C@H](CO)N1C[C@H](C)[C@H](CN(C)C(=O)Nc2ccc(F)cc2)Oc2cc(/C=C/c3ccccc3)ccc2S1(=O)=O	.	10	.	.	.	-7
C[C@@H]1CCCCO[C@H](CN(C)Cc2ccc(C(F)(F)F)cc2)[C@H](C)CN([C@H](C)CO)C(=O)c2cc(NS(=O)(=O)c3cccs3)ccc2O1	99*	19	.	.	.	5
COc1ccc(Cl)cc1C(=O)Nc1ccc(Br)c(C)n1	-18	-46	20	-3	5	61*
SMILES	PAX8 inh HTS	EWS-Fli block	Wnt bcat act	TRPM1 prom inh	MITF TRPM1 HTS	esBAF inh
Cc1ccc(C)c(N2CCN(C(=O)CCS(=O)(=O)c3ccc4c(c3)NC(=O)C(C)S4)CC2)c1 (stereo not drawn)	62*	.	-6	31	-31	-1
Cc1c(C(=O)Nc2ccc3c(c2)OCO3)oc2ccccc12	-166	-71	27	-40	42	50*
CC1(C)Cc2c(c(N3CCOCC3)nc3sc(C(=O)Nc4ccccc4)c(N)c23)CO1	-235	.	34*	-14	11	38
N/C(=N\OC(=O)c1ccccc1Cl)c1ccc(Cl)cc1	.	.	.	-42	45	.
O=C(/C=C/c1ccco1)Nc1nc(-c2ccccc2)cs1	98*	-111	37*	-51	54	.
COc1ccc(C(=O)Nc2sc(C)c(C)c2CN2CC(C)OC(C)C2)cc1 (stereo not drawn)	44	-19	9	-1	10	72*
CCS(=O)(=O)Nc1ccc2c(c1)C(=O)N(C)[C@H]1CC[C@@H](CC(=O)N3CCOCC3)O[C@@H]1CO2	-17	30	.	.	.	4
CCOC(=O)c1ccc2nc(NC(=O)c3ccco3)sc2c1	-75	.	74*	-25	27	-35
O=C(COC(=O)c1ccccc1O)NC12CC3CC(CC(C3)C1)C2	-94	-7	16	.	.	40
O=C(O)c1ccc(-n2c(/C=C/c3cccc([N+](=O)[O-])c3)nc3ccccc3c2=O)cc1	3	-4	-1	5	-2	-7
CCCn1c(CC)nc([N+](=O)[O-])c1S(=O)(=O)c1ccccc1	82*	.	-5	?	.	19
O=C(C[C@@H]1CC[C@H]2[C@@H](COC[C@H](O)CN2Cc2ccc(Oc3ccccc3)cc2)O1)Nc1nccs1	66*	11	.	.	.	3
Cc1nn(-c2ccccc2)c(C)c1C(=O)OCC(=O)Nc1ccccc1C(F)(F)F	-27	-55	13	-23	28	46*
CN(C(=O)C=Cc1ccccc1)c1ccccc1	-46	-35	-2	-15	13	33
Cc1ccc(-c2cc(=O)c3ccccc3[nH]2)cc1	-29	-22	12	2	-2	3
O=[N+]([O-])c1ccc2nc(/C=C/c3ccc(Cl)cc3)[nH]c2c1	.	.	13	-26	27	47*
CN(C)/C=C/C(=O)c1cnc(-c2ccccc2)s1	-67	-29	5	-71	74	56*
C[C@@H]1CN([C@@H](C)CO)C(=O)c2cc(C3=CCCC3)cnc2O[C@H]1CN(C)C(=O)Nc1ccccc1	-9	1	.	.	.	.
CC1CCCCN1C(=O)CSc1nnc(-c2cccs2)o1 (stereo not drawn)	-111	-40	22	-82	?	18
O=C(NC1CC1)C1Nc2ccc(OC(F)(F)F)cc2C2C=CCC12 (stereo not drawn)	-231	-17	39*	10	-8	-4
COc1ccc(-c2cn(CC[C@@H]3CC[C@H](NC(=O)Cc4ccccn4)[C@@H](CO)O3)nn2)cc1	78*!	-7	-2	.	.	-2
CCC1CCc2c(sc(NC(=O)c3cccnc3)c2C(N)=O)C1 (stereo not drawn)	-25	-46	-5	-33	43	38*
Cc1ccc(NC(=O)Cn2c(=O)n(CCCC(=O)NCc3ccco3)c(=O)c3ccccc32)cc1	.	.	.	30	-28	7
